Data on 17 compounds can be found in PubChem BioAssay (NCI).

Compounds without any hit were thinned out: in the full panel of roughly 79,000, 15% have a hit. The source made the active and inactive calls. No stated cut-off is given here; in the data, active means growth inhibition above about 70%; inactive means the rest.

The test can be described thus: NCI Yeast Anticancer Drug Screen. Data for the rad14 strain (AID 159).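 Further: 0% = growth of vehicle-treated control cultures.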 As to conditions: S. cerevisiae rad14 strain growth inhibition; at 3.7 µM; stronger effect = higher value. A digest of the protocol:
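Test compounds were applied to a repair-deficient yeast strain. Its growth was then compared with that of cultures given vehicle alone, and inhibition was expressed relative to those controls.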
Take `C/C(=N\NC(=S)SCc1ccccc1)c1ccccn1`: the growth inhibition was -4% (inactive).

In the case of `CC[C@@]1(O)C(=O)OCc2c1cc1n(c2=O)Cc2cc3c(N)cccc3nc2-1`, the growth inhibition was -29% (inactive).

Regarding `CN(C)c1ccc(Sc2ccc3nc(N)nc(N)c3c2)cc1`, the growth inhibition was -4% (inactive).

As to `CC(=O)OCCOCNC(=S)N/N=C(\C)c1cnccn1`, the growth inhibition is -12% (inactive).

For the compound `COc1ccc(C2c3cc4c(cc3OC(C)(O)C2C)OCO4)c(OC)c1` (configuration not stated), the growth inhibition is -4% (inactive).

For `COc1cc(C2SCC(=O)N2c2ccc(-c3ccc(-n4c(-c5ccccc5)nc5ccccc5c4=O)cc3)cc2)cc(OC)c1OC` (configuration not stated), the growth inhibition was 0% (inactive).

Turning to `COc1ccc(Br)c(C(=O)Sc2nnnn2-c2cccc(Cl)c2)c1`, the growth inhibition was -5% (inactive).

On to `O=C(NNc1ccnc2cc(Cl)ccc12)/C(=C\c1ccccc1Cl)NC(=O)c1ccccc1`, for which the growth inhibition was 1% (inactive).

As for `CSC(=S)Nc1cccc(C)n1`, the growth inhibition is -15% (inactive).

For the compound `O=C(/C=C\c1ccc(Cl)cc1Cl)c1cccs1`, the growth inhibition is 1% (inactive).

As for `COc1ccc(-c2cn(-c3ccc(I)cc3)c3ncnc(N)c23)cc1`, the growth inhibition was -8% (inactive).

On to `CN(C)c1ccc(C(C#N)=C(C#N)C#N)cc1`, for which the growth inhibition was 8% (inactive).

With `COc1cc(/C=C2\CCc3ccccc3C2=O)cc(OC)c1OC`, the growth inhibition is -25% (inactive).

With `CC(C)/C(Cl)=N\OC(=O)Nc1cccc(Cl)c1`, the growth inhibition was 2% (inactive).

As to `CC1(C)[C@@H]2CC[C@]1(C)[C@H](OC(=O)CSC#N)C2`, the growth inhibition is -1% (inactive).

`NNC(=O)CCc1ccc2ccc3ccccc3c2c1`: the growth inhibition is -2% (inactive).

Regarding `COc1ccc(/C(C)=N/OC(=O)c2c(-c3ccccc3Cl)noc2C)cc1CN1CCOCC1`, the growth inhibition was -17% (inactive).
